# Screens: PubChem, National Center for Advancing Translational Sciences (NCATS)
# mIDH1 inhibitor: inhibitors of human mutant IDH1 R132H; O75874; IDH1-R132H enzyme, NADPH consumption, diaphorase/resazurin fluorescence; Potency, µM (titrated, usually from 76.6 µM), usual class: inhibitors; 390,000 tested, 0.093% active; AID 602179; further: nearly all actives have a fitted effect of over 65% in size
# Target sequence (O75874 whole entry R132H, stated change not applied): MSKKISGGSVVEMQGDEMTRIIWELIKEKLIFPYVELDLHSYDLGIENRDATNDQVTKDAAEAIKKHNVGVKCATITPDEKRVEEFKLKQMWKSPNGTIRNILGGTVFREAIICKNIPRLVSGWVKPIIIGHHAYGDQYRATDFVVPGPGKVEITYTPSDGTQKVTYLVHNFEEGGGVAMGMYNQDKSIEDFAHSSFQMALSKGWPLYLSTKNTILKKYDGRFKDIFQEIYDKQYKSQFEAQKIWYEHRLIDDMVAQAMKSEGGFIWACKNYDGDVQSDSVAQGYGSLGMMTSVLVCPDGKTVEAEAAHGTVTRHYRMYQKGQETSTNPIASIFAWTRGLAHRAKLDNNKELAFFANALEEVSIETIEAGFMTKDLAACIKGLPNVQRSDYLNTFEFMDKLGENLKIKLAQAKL
#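 IDH1-R132H (0.5 ug/mL) preincubated 30 min with compound, then NADPH (0.016 mM) and alpha-KG (2 mM) added; 80 min at RT, pH 7.5. Remaining NADPH coupled via diaphorase/resazurin to fluorescence (540/590 nm); concentration-response curves normalized to no-enzyme control.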
# ELG1 DNA repair: inhibitors of ELG1-dependent DNA repair in HEK293T cells; Potency, µM (titrated, usually from 46.1 µM), most hits filed as inhibitors; HEK293T ELG1-luciferase reporter, luminescence, 16 h; DNA damage induced by 5-fluorouridine; 330,000 tested, 2.3% active; AID 504467; further: nearly all actives have a fitted effect of over 55% in size
#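 Cells (2,000 per well) received 5-fluorouridine plus test compound or DMSO and were incubated 16 hr at 37 °C, 5% CO2. Luciferase activity was read by luminescence 30 min after ONE-Glo addition; signal suppression marked inhibition of damage-induced ELG1 function.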
# Nrf2 activator: Nrf2 pathway activation; AREc32 ARE-luciferase reporter (MCF7-derived line), luminescence, 24 h; Potency, µM (series often up to 46.1 µM), most hits filed as activators; 410,000 tested, 0.31% active; AID 624171; further: nearly all actives have a fitted effect of over 65% in size
#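 Luminescent ARE reporter assay in AREc32_Fluc cells: overnight plating at 37 deg C, 24 hr compound incubation, Steady-Glo added, 30 min RT before reading.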
# Nrf2 inh: inhibitors of Nrf2 signaling; A549 ARE-Fluc reporter, luciferase luminescence, 18-24 h; Potency, µM (titrated, usually from 46 µM), hits mostly inhibitors; 360,000 tested, 2.1% active; further: nearly all actives have a fitted effect of over 60% in size
#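 Reporter: ARE-Fluc in A549. Exposure: 18-24 h, 37 °C, 5% CO2, 5% FBS OPTI-MEM. Readouts: fluorescent cytotoxicity (CellTiter-Fluor), then luminescent Nrf2 signal after BugLite.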
# A549 tox: counter-screen for Nrf2 inhibitors: cytotoxicity in A549 cells | Potency, µM (top dose mostly 46 µM), usual class: inhibitors | AID 504648 | 390,000 tested, 0.16% active | A549 ARE-Fluc cells, CellTiter-Fluor viability, 18-24 h
#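 A549 ARE-Fluc cells in 5% FBS OPTI-MEM, 5000 cells/well, rested 2 h then exposed to compounds in concentration-response for 18-24 h at 37 °C. Viability by CellTiter-Fluor fluorescence (Ex 405/Em 525) after 30 min; luciferase luminescence (BugLite, 15 min, RT) read afterwards.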
# Numbers stand for hits; . = inactive; ? = inconclusive; / = no result shown. An excerpt weighted towards active compounds, which were near 3.8% of everything screened. The call rests on the fitted dose curve; in most records, active means well fitted curve in the direction sought with a large enough effect; inconclusive means small, poorly fitted or top-dose-only effect, or another doubt; inactive means no such curve, though single readings can be large; an effect the other way counts as inactive or inconclusive.
SMILES,mIDH1 inhibitor,ELG1 DNA repair,Nrf2 activator,Nrf2 inh,A549 tox
CCC(C)NC(=O)c1c(N)n(/N=C/c2cccnc2)c2nc3ccccc3nc12 (stereo not drawn),.,12µM,.,?,.
CCCN(CCC)CCCNC(=O)C1CCN(c2nc3ccc(CC)cc3s2)CC1,.,/,.,?,.
Cc1ccc(S(=O)(=O)N(CC(=O)NC2CCCCCC2)c2ccccc2F)cc1,.,.,.,.,.
Cc1ccc(-c2nnc(N3CCN(C(=O)COc4ccccc4)CC3)c3ccccc23)cc1,.,20.6µM,.,18.4µM,?
CCOC(=O)c1[nH]c(C)c(C(=O)OCC(=O)NCc2ccc(OC)c(OC)c2)c1C,.,11µM,.,?,.
COc1cccc(N=c2oc3cc(O)ccc3cc2C(=O)NCC2CCCO2)c1 (stereo not drawn),.,4.11µM,.,.,.
Cc1ccc(OCC(=O)NCC2(N3CCOCC3)CCCCC2)cc1C,.,/,.,.,.
CCn1c(=O)c(C)nn2c3ccccc3nc12,.,.,.,/,.
O=C1C/C(=C\c2c(F)cccc2Cl)N2CCC1CC2,.,.,.,.,.
O=C(Nc1cccc(S(=O)(=O)c2cccc(NC(=O)C3CC3)c2)c1)C1CC1,.,.,.,8.2µM,.
Cc1ccc(NC(=O)CSc2nnc(N)s2)cc1S(=O)(=O)N1CCCCC1,.,.,.,.,.
COC(=O)c1ccc(NC(=O)c2c(NCc3ccc(OC)c(OC)c3)sc3c2CCCC3)cc1,.,/,.,/,.
Cc1nn(Cc2ccc(Cl)cc2Cl)c(C)c1NC(=O)NC12CC3CC(CC(C3)C1)C2,.,?,.,20.6µM,.
CN(C)c1ccc(/C=C/c2ccncc2)cc1,.,?,.,.,.
CC1CCCCC12NC(=O)N(CC(=O)NNC(=O)c1ccc(Br)cc1)C2=O (stereo not drawn),.,.,.,.,.
O=C(c1ccc(Cn2c(=S)[nH]c3ccccc3c2=O)cc1)N1CCN(c2ccccn2)CC1,.,10µM,.,?,.
O=C(/C=C/c1cccs1)Nc1cccc(NC(=O)/C=C/c2cccs2)n1,.,16.4µM,.,.,.
Cc1ccc(CNC(=O)CNC(=S)N(Cc2ccccc2)Cc2cccnc2)cc1,.,?,.,.,.
COc1ccc(C2Nc3ccccc3C(=O)N2Cc2ccccn2)cc1COc1ccc(NC(C)=O)cc1 (stereo not drawn),/,/,/,?,.
CCOc1ccc(NC(=O)C(C)n2c(=O)cc(C)c3c(C)nn(-c4ccccc4)c32)cc1 (stereo not drawn),.,/,.,.,.
Cn1c(-c2c(N)n(CCc3ccccc3)c3nc4ccccc4nc23)nc2ccccc21,.,9.2µM,.,.,.
Cc1cccc(-c2noc(C3CC(=O)N(c4ccc5c(c4)OCCO5)C3)n2)c1 (stereo not drawn),.,/,.,.,.
O=C(Nc1ccn(Cc2c(F)c(F)cc(F)c2F)n1)c1ccc(COc2cc(Cl)ccc2Cl)o1,.,?,.,?,.
COc1ccc(Nc2nc(-c3ccccc3F)nc3ccccc23)cc1OC,.,23.1µM,.,?,.
COc1ccc(C(C)C)cc1S(=O)(=O)NCCc1c(C)[nH]c2ccc(C)cc12,.,/,.,?,.
SMILES,mIDH1 inhibitor,ELG1 DNA repair,Nrf2 activator,Nrf2 inh,A549 tox
O=S(=O)(Nc1nc2ccccc2nc1N1CCN(c2ccccc2)CC1)c1ccc(F)cc1,.,.,.,26µM,?
CC1(C)CC(=O)C(CSC(=O)c2ccccc2)C(=O)C1,.,/,.,/,/
CCCNC(=O)c1ccccc1NC(=O)c1ccccc1N(C)S(=O)(=O)c1ccc(C)cc1,.,23.1µM,.,?,?
c1ccc(-c2nnc(-c3ccncc3)o2)cc1,.,?,.,?,.
COc1cccc(-c2nc3c(C#N)c[nH]n3c2NC2CCCC2)c1OC,.,/,.,?,.
CC(C)c1ccc(-n2cccc2/C=C2/C(=N)N3C=CSC3=NC2=O)cc1,.,16.4µM,.,.,.
Cc1nc2ccc(NS(=O)(=O)c3c(C)c(C)cc(C)c3C)cc2s1,.,/,.,15µM,.
COc1cc(C#Cc2c(-c3cncn3C)n(C)c3ccc(-c4ccc(OC)nc4)cc23)cc(OC)c1,.,7.3µM,.,.,.
CCN(CC)CCN1C(=O)c2cccc3cc(N)cc(c23)C1=O,.,.,.,?,?
